From PubChem
Only some compounds are listed: those with a hit (about 3.9% of all), similar ones and a draw of the others.
HSF1 activator: increases HSF-1 driven luciferase reporter signal; hit rate 1.7% among 300,000; NIH3T3-HGL HSF-1 luciferase reporter, MG132, 8 h; 100% = twice DMSO control signal; activation, % at 9 µM;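 active means mean replicate activation of at least 50% with a set share of replicates each reaching 50%; inconclusive means only one of those two conditions met; inactive means mean below 50% and too few replicates reaching it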;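 further: 0% = median of the neutral control wells and 100% = twice that signal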
esBAF inh: SWI/SNF esBAF complex inhibition. mouse ES cells, Bmi1-luciferase knock-in reporter, 24 h; 100% = twice the neutral-well signal. reporter increase, % at 12.5 µM. hit rate 2% among 350,000. AID 602393; in the data active means activation above about 40%; inconclusive means no clear call, values can overlap the other calls;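 further: 0% = median of the plate's neutral control wells and 100% = double that signal; a rise in the Bmi1 reporter signal indicates esBAF inhibition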
Wnt bcat act: Wnt/beta-catenin pathway activation; Wnt/beta-catenin reporter cell assay, activator, plate reader; activation, % at 9.35 µM; hit rate 1.2% among 300,000; AID 743398; in the data active means activation above about 30%, passing the limit was not always enough; inconclusive means no clear call, values can overlap the other calls;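 further: 0% = neutral control wells and 100% = positive control wells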
MITF TRPM1 HTS: increases MITF-driven TRPM1 promoter luciferase signal; SK-MEL-5 TRPM1-promoter luciferase, 24 h; % of positive control, neutral wells = 0; activation, % at 12.5 µM; hit rate 0.75% among 300,000;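 active means mean activation of at least 80% with every replicate also reaching 80%; inconclusive means mean reaches 80% but some replicate falls short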;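 further: 0% = neutral control wells and 100% = parthenolide positive control wells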
HSF1 inhib: HSF1 inhibition; NIH3T3-HGL HSE-luciferase, MG132-induced, luminescence 8 h; hits give low values; activity change, negative = inhibition, % at 7.5 µM (by protocol); hit rate 0.77% among 300,000; AID 2098;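 active means more than half of replicate wells show activity change below -50%, luminescence cut by over half; inconclusive means some wells, but at most half, below -50%; inactive means no replicate well below -50%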;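 further: luciferase reports HSF-1 transcriptional activity via heat shock element; 0% = median of DMSO wells and -100% = zero luminescence signal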
Numbers without * were called inactive; u = inconclusive; x = not tested or not shown.

SMILES | HSF1 activator | esBAF inh | Wnt bcat act | MITF TRPM1 HTS | HSF1 inhib
CC1CCC(NC(=O)c2cc3ccccc3cc2O)CC1 (configuration not stated) | x | 77.2* | 46.3* | 94.1* | x
Cc1cc(NC(=O)c2ccc(OCC3CCCO3)cc2)ccc1Br (configuration not stated) | x | 70.6* | 52.0* | x | x
CCc1ccc(NC(=O)c2cc(-c3ccc(F)cc3)on2)cc1 | 10.8 | 14.4 | 6.7 | 23.8 | 10.0
Cc1cc(C)n(-c2ccc(NC(=O)C3CCCCN3C(=O)c3ccc(C)s3)cc2)n1 (configuration not stated) | 7.3 | 11.3 | 0.7 | 21.1 | 4.7
CCN1CCN(c2ccc(NC(=O)c3cccc(F)c3)cc2Cl)CC1 | 33.6 | 33.3 | 8.5 | 127.8* | 5.3
O=C(Oc1ccccc1Cl)c1ccc(-n2cncn2)nc1 | -91.8 | -2.4 | x | x | -89.4*
C[C@H](CO)N1C[C@H](C)[C@H](CN(C)C(=O)CC2CC2)Oc2ncc(C#CC(C)(C)O)cc2C1=O | x | 6.7 | x | x | x
Clc1ccccc1Nc1nc(-c2cccnc2)cs1 | 28.2 | 29.2 | 55.3* | 66.2 | 11.6
COc1ccc(C(=O)NC2CCN(C(=S)NCc3ccco3)CC2)cc1 | 55.9* | 6.5 | -1.3 | -2.3 | 33.0
COCC#Cc1ccc2c(c1)O[C@@H](CN(C)C(=O)C1CCCCC1)[C@@H](C)CN([C@H](C)CO)S2(=O)=O | x | -4.1 | x | x | x
O=S(=O)(N[C@@H]1CC[C@@H](CCn2cc(-c3cccc(F)c3)nn2)O[C@@H]1CO)c1ccccc1 | x | 5.8 | x | x | x
CN1CCN(c2ccc(NC(=O)CSc3ccccc3)cc2F)CC1 | -34.5 | -3.0 | 38.2* | x | -24.2
COc1cccc(/C=C2\CCc3ccccc3C2=O)c1 | 11.2 | 42.2 | 35.2* | 66.0 | 12.8
COc1ccccc1C(=O)OCc1cc(=O)n2ccsc2n1 | x | x | 4.9 | 33.0 | x
COc1ccc(C(=O)CN2Cc3ccccc3C2=N)cc1 | 19.5 | x | 42.2* | x | 8.6
Cc1ccc(/C=C2/CCc3c([nH]c4ccccc34)C2=O)cc1 | 18.9 | 33.6 | 53.9* | 99.7* | 12.6
Cn1ncc2c(Nc3ccc4ccccc4c3)ncnc21 | 17.6 | 53.3* | 20.5 | 69.4 | 6.2
COc1ccc2sc(NC(=O)NC(=O)c3c(Cl)cccc3Cl)nc2c1 | 14.8 | x | 2.4 | x | -4.3
CCn1c(CCNC(=O)c2cccs2)nnc1SCC(=O)Nc1nc(-c2ccccc2)cs1 | 18.7 | 44.3* | x | x | 9.7
COc1cccc(/C=C(\C(=O)O)c2ccccc2)c1 | -13.5 | 4.7 | -1.4 | 10.3 | 1.1
Cc1ccnc2ccc(-c3nc4ccccc4o3)cc12 | x | 23.1 | 67.2* | 8.0 | x
Oc1ccc(O)c(Cc2nc3ccccc3s2)c1 | 69.2* | 7.4 | -0.3 | 20.1 | 42.6
C[C@@H]1CN([C@H](C)CO)C(=O)c2cc(NC(=O)Nc3ccc(F)cc3)ccc2O[C@@H](C)CCCCO[C@@H]1CN(C)C(=O)C1CCCCC1 | x | 9.9 | x | x | x
CCC(C)Sc1ccc(-c2nc3ccc(Cl)cn3c2NCc2ccccc2)cc1 (configuration not stated) | x | 50.1* | u | 83.9* | x
O=C(NC(=S)NC1CCCC1)c1ccccc1 | 26.8 | 56.5* | 25.0 | 54.6 | 20.4
SMILES | HSF1 activator | esBAF inh | Wnt bcat act | MITF TRPM1 HTS | HSF1 inhib
Cc1ccnc(NC(=O)Nc2cccc(F)c2)c1 | 23.9 | -10.6 | x | x | 13.8
COc1ccc(Nc2c(-c3ccco3)nc3ccc(C)cn23)cc1 | 22.6 | 22.0 | 19.9 | 7.0 | 7.9
CN1CCN(C(=O)C[C@H]2CC[C@@H]3[C@H](COC[C@@H](O)CN3Cc3cccc(Cl)c3)O2)CC1 | x | -1.8 | x | x | x
Cc1[nH]n(C(N)=S)c(=O)c1N=Nc1ccc(S(=O)(=O)N2CCCC2)cc1 | 11.5 | 52.8* | -0.2 | x | 2.1
Oc1ccc(-c2nccc(-c3ccc(F)cc3)n2)cc1 | 17.2 | u | 16.7 | 92.2* | 18.9
O=C(Nc1ccc(Cl)cc1)c1csc(Cc2ccccc2)n1 | 38.5 | x | 0.5 | 2.5 | 24.7
Cc1ccc(-c2cnc(SCC(=O)N3CCCc4ccccc43)n2C)cc1 | x | 4.2 | x | 3.1 | x
Cn1c(NCc2ccccc2)nc2cc(-c3ccccc3)sc2c1=O | x | 32.7 | -0.6 | x | x
O=C(CSc1ccc(F)cc1)N1CCN(S(=O)(=O)c2ccccc2)CC1 | 2.5 | 5.0 | -0.4 | -0.1 | -3.1
COc1cccc(Nc2nc(-c3cccnc3)cs2)c1 | 36.3 | u | 17.5 | 80.6* | 22.3
